Source: PubChem BioAssay (several laboratories)
An excerpt weighted towards active compounds, which were near 1.8% of everything screened.
Rtt109 HAT inh: blocks Candida albicans Rtt109/Vps75 acetyltransferase activity | purified Rtt109/Vps75, ThioGlo CoA-SH fluorescence, 4 h | AID 540336 | 330,000 compounds, 0.16% hits | Q5AAJ8 | inhibition, % at 34.9 µM;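 active means inhibition of at least 50% in every replicate; inconclusive means best replicate reaches 50% inhibition but some replicates fall short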
m5-HT2A agonist: activates the mouse 5-HT2A serotonin receptor | P35363 | CHO-K1 mHTR2A beta-arrestin complementation, luminescence; percent of 30 µM serotonin response | activation, % at 7.6 µM | 360,000 compounds, 0.66% hits | AID 624169;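 active means activation above a run cutoff, the mean activation of all tested compounds plus 3 SD, cut at about 14% in these data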;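 further: 0% = plate median of compound wells and 100% = 30 µM serotonin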
TLR4-MyD88 BLA: inhibitors of human TLR4-MyD88 binding; O00206+Q99836; 200,000 compounds, 0.18% hits; inhibition, % at 8.4 µM; HeLa CL3-4 TLR4/MyD88 BLA complementation, FRET ratio; AID 861; in the data active means inhibition above about 25%;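 further: 0% = vehicle and 100% = reference inhibitor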
NOD2 RIPK2 PPI: NOD2-RIPK2 protein interaction inhibition; CHO BLA complementation NOD2-RIPK2, CCF4 ratio; O43353; inhibition, % at 4.98 µM; 360,000 compounds, 0.38% hits; in the data active means inhibition above about 21%;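 further: 0% = vehicle only and 100% = reference blocker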
Target sequence (O43353 whole entry, looked up): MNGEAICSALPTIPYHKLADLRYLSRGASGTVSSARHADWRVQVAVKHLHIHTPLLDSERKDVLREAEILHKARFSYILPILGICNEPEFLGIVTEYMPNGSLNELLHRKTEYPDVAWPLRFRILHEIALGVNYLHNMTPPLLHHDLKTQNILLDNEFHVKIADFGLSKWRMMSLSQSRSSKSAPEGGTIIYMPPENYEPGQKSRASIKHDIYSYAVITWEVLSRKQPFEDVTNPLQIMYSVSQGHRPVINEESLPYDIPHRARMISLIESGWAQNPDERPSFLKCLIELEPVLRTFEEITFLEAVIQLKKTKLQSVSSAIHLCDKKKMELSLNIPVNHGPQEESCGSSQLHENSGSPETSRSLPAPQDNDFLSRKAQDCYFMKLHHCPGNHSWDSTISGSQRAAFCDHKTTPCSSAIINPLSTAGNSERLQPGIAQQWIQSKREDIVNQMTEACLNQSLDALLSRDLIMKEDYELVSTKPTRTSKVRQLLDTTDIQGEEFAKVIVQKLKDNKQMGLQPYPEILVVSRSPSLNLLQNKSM
TLR9-MyD88 block: blocks human TLR9 binding to MyD88; AID 504734; CHO BLA complementation TLR9-MyD88, CCF4 FRET ratio; Q9NR96+Q99836; inhibition, % at 4.98 µM; 340,000 compounds, 0.21% hits;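 active means inhibition above the mean over all tested compounds plus 3 SD, cut at about 21% in these data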;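 further: 0% = DMSO only wells and 100% = clavulanate BLA inhibitor control wells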
LANA-H2B inh: blocks KSHV LANA binding to histone H2A/H2B; Q9QR71; cell-free LANA-H2A/H2B peptide, fluorescence polarization; inhibition, % (no concentration beside the values); 320,000 compounds, 0.6% hits; AID 2629; in the data active means inhibition mostly above about 10%, no sharp cut-off; inactive means mostly below about 6.7%
Numbers without * were called inactive; i = inactive; ? = inconclusive; / = no result shown; + = active, no number; ! = not confirmed by another sample.

SMILES	Rtt109 HAT inh	m5-HT2A agonist	TLR4-MyD88 BLA	NOD2 RIPK2 PPI	TLR9-MyD88 block	LANA-H2B inh
CCCCC(=O)Nc1cc(Cl)ccc1C(=O)O	-6	-1	-1	8	-7	1
COc1ccc(CN2CCN(Cc3ccc(C)cc3)CC2)c(OC)c1	-5	-8	/	-6	-4	0
O=C(Nc1ccc(Oc2c(F)c(F)c(F)c(F)c2F)cc1)OC1CCN2Cc3ccccc3N=C12 (stereo unspecified)	6	-4	/	-6	-6	15*
CCCCN1C(=O)C(CC(=O)NCCCN(C)C)CC(C(=O)N(C(C)C)C(C)C)=C1C (stereo unspecified)	/	-1	/	2	/	/
CCN(CC)C(=O)Cn1cc([N+](=O)[O-])cc1[N+](=O)[O-]	1	0	/	2	2	/
COc1ccc(CN2C(=O)CCC2(C)c2nc3ccccc3[nH]2)cc1 (stereo unspecified)	/	0	/	3	/	/
Cc1nc2sc(C(c3ccco3)N3CCC(C)CC3)c(O)n2n1 (stereo unspecified)	28	4	-8	-2	1	-1
CCOC(=O)Cc1csc(-n2sc3ccccc3c2=O)n1	5	7	13	16	-3	1
COc1ccc2c(c1OC)C(=O)OC2C1c2c(cc3c(c2OC)OCO3)CCN1C (stereo unspecified)	8	-2	3	-28	-2	5.3*!
O=C(COC(=O)c1cc(NS(=O)(=O)c2cccs2)ccc1O)Nc1ccccc1	24	-4	/	5	0	-4
COc1ccc2noc3c2c1C(=O)c1ccccc1-3	-7	0	/	1	2	167*
CCC(C)N=C1SCC(C)(/C=N/O)S1 (stereo unspecified)	-6	10	2	-10	-5	-5
O=C(O)c1ccccc1SCc1csc(-c2ccccc2)n1	3	-3	/	-6	3	12*
Cc1c(C)c2c(OCC(=O)NCC3CCC(C(=O)O)CC3)cc3c(c2oc1=O)CCC(C)(C)O3 (stereo unspecified)	/	2	/	-16	/	/
O=C(O)c1ccc(CS(=O)c2cccc(C(F)(F)F)c2)o1 (stereo unspecified)	0	4	-1	2	6	119*
COC(=O)c1cn(CC(=O)Nc2ccc(F)cc2)c2ccccc12	2	-3	1	-2	0	12*
Cc1[nH]c(=O)c(C(=O)/C=C/c2ccccc2F)c2c1CCCC2	-5	-6	-9	23*	6	-2
CC1CCCCC1NC(=O)C1CCN(S(=O)(=O)N2CCOCC2)CC1 (stereo unspecified)	-32	2	-7	8	-6	26*
COc1ccc(C(C(=O)NCCC(C)C)N(CCO)C(=O)c2snc(C(N)=O)c2N)cc1 (stereo unspecified)	-1	4	/	4	-12	23*
Cc1ccc(-c2cc(-c3ccccc3)nc(Cl)n2)cc1	22	8	12	-1	4	1
O=C(NC(=O)c1ccccc1)OCC(F)(F)F	-4	-1	0	-9	6	1
N#Cc1ccc(S(=O)(=O)N2CCN(CC(=O)NCC3(N4CCOCC4)CCCCC3)CC2)cc1	8	7	/	-7	2	1
CC(C)C(=O)Nc1ccc(Nc2ccccc2)cc1	6	-4	14	-8	-1	7
CC1CCC(C(C)C)C(OC(=O)Cn2c(-c3ccccc3)[n+](C)c3ccccc32)C1 (stereo unspecified)	35	2	-3	1	-5	172*
CCCCN1CCC(COC(=O)c2cc(Cl)c(N)c3c2OCCO3)CC1	-3	-4	/	-12	9	6
SMILES	Rtt109 HAT inh	m5-HT2A agonist	TLR4-MyD88 BLA	NOD2 RIPK2 PPI	TLR9-MyD88 block	LANA-H2B inh
CCC1(C2=CCCCC2)C(=O)NC(=S)N=C1N (stereo unspecified)	3	-2	/	-6	-4	/
O=C(N/N=C1\C(=O)c2cccc3cccc1c23)c1ccc(O)cc1	1	1	-11	-7	-4	+
CC(C)C[C@H]1CN(CCCC[C@H]2CNC(=O)C(=O)N2CC2CCCCC2)C(=O)C(=O)N1Cc1ccccc1	/	2	/	3	/	/
Cc1ccc(-n2c(CNc3ccc(F)cc3)nnc2SCC(=O)O)cc1	-4	0	-5	-12	/	1
Cc1cc(C)n(CC(O)Cn2c3ccc(Br)cc3c3cc(Br)ccc32)c(=O)n1 (stereo unspecified)	-1	-1	3	4	-2	15*
Cc1ccc(NC(=O)CN(C)C(=O)CSc2nnc(N)s2)cc1	-1	-3	/	0	-5	11
Cc1csc(=O)n1CC(=O)OCc1nnc(-c2ccc(Cl)cc2)o1	-5	7	/	2	1	-3
Cc1cc(C(=O)COC(=O)CCc2nc3ccccc3s2)c(C)n1C	-3	0	9	6	2	13*
CC(=O)N1CCN(C(=O)c2ccc(S(=O)(=O)Nc3ccccc3C)cc2)CC1	8	-6	/	-8	16	1
CCCCOC(=O)Nc1cc(Cl)ccc1C	-6	2	-4	0	-6	-9
O=C(CS(=O)(=O)c1ccccc1)Nc1ccccc1Br	-6	3	/	11	-2	/
CCOC(=O)C1CCCN(C(=O)c2cc(COc3ccc(C)nc3)on2)C1 (stereo unspecified)	-10	8	/	-12	-1	18*
Cc1ccccc1OCC1CN(CN2CCOCC2)C(=O)O1 (stereo unspecified)	0	-1	-1	8	6	24*
CC(C)(C)OC(=O)[C@H](Cc1ccccc1)NC(=O)c1nc[nH]c1C(=O)NCCCCCN	23	3	/	9	-4	2
CN1C(=O)Cc2cc(S(=O)(=O)N3CCN(c4ccc(Cl)cc4)CC3)ccc21	4	15*	/	5	1	-4
COc1ccc(C)cc1NC(=O)C1CC(=O)N(Cc2ccco2)C1 (stereo unspecified)	4	-1	-10	8	-2	13*
Cc1cc(C)cc(NC(=O)NC(C)C2CCCO2)c1 (stereo unspecified)	56*	9	-4	-9	10	3
COc1ccccc1NC(=O)CSC(N)=O	135*	-6	0	2	0	3
N#Cc1c(Nc2ccccc2)s[nH]c1=O	111*	-2	/	1	2	-3
COC(=O)c1cccc(Oc2cccc(Cl)n2)c1	54*	1	1	2	-9	4
Cc1cccc(NC(=O)C2CCN(C(=O)N3CCOc4ccccc43)CC2)c1C	2	-8	/	0	-9	0
CN(CC(=O)Nc1ccccc1Br)C(=O)c1ccncc1	20	2	/	-8	-4	29*
O=C(NCc1cccnc1)c1cn(-c2ccccc2)nc1-c1ccccc1	-5	1	-4	0	-1	4
O=C(O)C1CC=CCC1C(=O)Nc1ccc2c(c1)CCC2 (stereo unspecified)	1	-6	/	1	-15	-3
